From PubChem
Nrf2 ARE act = qHTS of Nrf2 Activators. AID 624171, 2012. AREc32 ARE-luciferase reporter (MCF7-derived line), luminescence, 24 h. 410,000 tested, 0.31% active. Potency, µM (top dose mostly 46.1 µM), inactives show at the highest dose activation, most hits filed as activators; note: % of control where 0% means no effect; nearly all actives have a fitted effect of over 65% in size
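Reporter line AREc32 (ARE-Fluc), seeded overnight in OPTI-MEM with 5% FBS; compound pin-transferred, 24 hr at 37 deg C, 5% CO2; luminescent read-out.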
Nrf2 inh = Nrf2 qHTS screen for inhibitors. A549 ARE-Fluc reporter, luciferase luminescence, 18-24 h. Potency, µM (titrated, usually from 46 µM), for the others: at the top dose activity change, negative = inhibition, usual class: inhibitors. 360,000 tested, 2.1% active; note: % is set by controls: 0 for no effect and ±100 for the full control effect; nearly all actives have a fitted effect of over 60% in size
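Concentration-response testing used A549 ARE_Fluc cells at 5000 cells/well. Following an 18-24 h compound incubation, viability was read by fluorescence (Ex 405/Em 525) and luciferase output by luminescence.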
ATXN2 expr inh = Primary qHTS for Inhibitors of ATXN expression. HEK-293 ATXN2-luciferase reporter, luminescence, 24 h. Potency, µM (highest dose often 57 µM), for the others: at the top dose activity change, negative = inhibition, actives largely listed as inhibitors. 360,000 tested, 0.72% active; note: % is set by controls: 0 for no effect and ±100 for the full control effect; nearly all actives have a fitted effect of over 55% in size
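ATXN2-luciferase reporter cells (luciferase flanked by upstream and downstream ATXN2 gene portions) were treated 24 h at 37 °C with compounds at up to 57 uM. SteadyGlo luminescence gave expression; GF-AFC fluorescence gave viability.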
A549 tox = Nrf2 qHTS screen for inhibitors: counterscreen for cytotoxicity. A549 ARE-Fluc cells, CellTiter-Fluor viability, 18-24 h. Potency, µM (series often up to 46 µM), inactives show top-dose activity change, negative = cytotoxicity, actives largely listed as inhibitors. 390,000 tested, 0.16% active. AID 504648, 2011; note: % is set by controls: 0 for no effect and ±100 for the full control effect
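A549 ARE-Fluc cells in 5% FBS OPTI-MEM, 5000 cells/well, rested 2 h then exposed to compounds in concentration-response for 18-24 h at 37 °C. Viability by CellTiter-Fluor fluorescence (Ex 405/Em 525) after 30 min; luciferase luminescence (BugLite, 15 min, RT) read afterwards.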
S2 tox = Viability Counterscreen for Primary qHTS for Inhibitors of ATXN expression; S2 cells (HEK-293 line with an ATXN2-luciferase reporter) viability, CellTiter-Fluor protease fluorescence, 24 h; 400,000 tested, 0.49% active; Potency, µM (top dose mostly 56.7 µM), usual class: cytotoxic; note: nearly all actives have a fitted effect of over 40% in size
* marks the source's active call; other numbers are inactive results; i = inactive; ? = inconclusive; nt = no result shown; ! = a repeat was not active; [ ] = dose if it differs, or a comment. In the library only some 2.9% were active in any assay of this set; here they are far more common. Calls come from the whole dose curve; as a rule, active = well fitted curve in the direction sought with a large enough effect; inconclusive = small, poorly fitted or top-dose-only effect, or another doubt; inactive = no such curve, though single readings can be large; an effect the other way counts as inactive or inconclusive. Potency is the fitted concentration of half-maximal effect.

SMILES | Nrf2 ARE act | Nrf2 inh | ATXN2 expr inh | A549 tox | S2 tox
CCc1nnc2sc(-c3ccc(NC(=O)c4ccc5c(c4)OCCO5)cc3)nn12 | 0.6% | 2.59µM* | -21.5% | -17.2% | i
CCc1ccc(-c2nn(CC(=O)NC3CCCCC3)c3c2cnc2ccc(C)cc23)cc1 | -0.6% | 22.6% | 10.0% | 5.2% | i
Cc1ccc(CCNC(=O)C(C)n2nc(C)c3c(C)n(-c4ccccc4)nc3c2=O)cc1 (stereo not drawn) | 0.0% | -18.2% | -18.6% | 0.6% | i
CCN(CC)CC(C)(C)C(=O)/C=C/c1ccc(/C=C/C(=O)C(C)(C)CN(CC)CC)cc1 | -3.7% | 20.6µM* | 3.98µM* | 16.4µM* | 5.62µM*
O=C(C1c2ccccc2Oc2ccccc21)N1CCN(c2ccc(Cl)cc2)CC1 | -0.7% | 25.9µM* | -28.0% | ? | ?
O=C(Nc1cccc(Cl)c1)c1cccc(Oc2ccc([N+](=O)[O-])cc2Cl)c1 | -0.5% | 20.6µM* | nt | -24.8% | ?
NC(=O)C1CCN(C(=O)c2ccccc2SCC(=O)NCC2CCCCC2)CC1 | ? | -1.8% | 3.8% | -3.4% | i
Cc1ccc(CN(Cc2ccco2)C(=S)NCC(=O)NCc2cccnc2)cc1 | 0.6% | 7.31µM* | -16.3% | -9.6% | i
Cc1cccc(-c2nc3cc([N+](=O)[O-])ccc3o2)c1 | 10µM* | ? | 49.7% | -11.2% | i
O=C(COc1c(Cl)cccc1Cl)Nc1ccccc1N1CCCC1 | -0.1% | -7.2% | 7.3% | 12.5% | i
COC(=O)/C(N=Nc1cccc(C(F)(F)F)c1)=C(\C)O | 1.0% | -2.2% | -7.6% | -2.5% | i
CN(Cc1ccccc1F)C(=O)COc1ccc(C(=O)c2ccccc2)cc1 | 0.7% | -28.5% | -23.7% | 1.0% | i
Cc1ccc(SCc2cc(=O)[nH]c(/N=C(\N)Nc3ccccc3Sc3ccccc3)n2)cc1 | 0.3% | -15.2% | -8.4% | 0.6% | i
C/C(=N\N=C(N)N)c1cc(Cl)ccc1Cl | 4.1% | 16.4µM* | nt | ? | i
Cc1cccc(NC(=O)COc2ccc3oc4c(c3c2)CCCC4)n1 | -0.4% | 13.7% | 36.3% | -11.0% | i
CN1CC(c2ccccc2Cl)C2(COc3ccccc3C2=O)C12C(=O)Nc1ccccc12 (stereo not drawn) | -0.2% | 20.6µM* | -14.7% | -26.1% | ?
CN1CCN(c2ccc(Nc3ccnc4cc(Cl)ccc34)cc2)CC1 | 4.1% | ? | 3.55µM* | 6.51µM* | ?
CCOC(=O)C/C(C)=N/NC(=O)C1CC1(c1ccccc1)c1ccccc1 (stereo not drawn) | 4.2% | 1.2% | 1.9% | -0.1% | i
O=C(CSc1cn(CCNC(=O)c2cccc(C(F)(F)F)c2)c2ccccc12)Nc1ccc2c(c1)OCCO2 | -0.7% | 16.4µM* | 0.0% | ? | nt
COc1ccc(CCN=C(N)NS(=O)(=O)c2ccc(OC)c(OC)c2)cc1OC | -1.2% | 9.1% | 8.3% | -5.4% | i
CCOC(=O)c1csc(-c2ccc(OC)c(OC)c2)n1 | 0.5% | 13.9% | 37.3% | -6.6% | i
Cc1csc(NC(=O)/C=C/c2ccco2)n1 | 1.78µM* | ? | 22.6% | -4.1% | i
Cc1ccc(S(=O)(=O)c2nc(-c3cccs3)oc2SC(C)C)cc1 | -0.5% | 0.9%[9.27 µM] | 4.1% | -11.8% | ?
CCCC[C@H](CN[C@@H](CNC)[C@H](C)CC)NCCC12CCC(CC1)C2 | -4.5% | 7.0% | 28.2µM* | -18.2% | 28.2µM*
O=C(CCCOc1ccccc1)Nc1cccnc1 | -0.7% | 10.8% | 2.6% | 3.8% | i
SMILES | Nrf2 ARE act | Nrf2 inh | ATXN2 expr inh | A549 tox | S2 tox
COc1cccc(/C=N/NC(=O)CSCC(=O)Nc2ccccc2)c1O | -0.4% | nt | 28.2µM* | 3.1% | i
CN1CCCC1CCOC(C)(c1ccccc1)c1ccc(Cl)cc1 (stereo not drawn) | 2.5% | 1.0% | 31.6µM* | 3.7% | 20µM*
CCN(CC)CCC(c1ccc2c(c1)OCO2)c1c(OC)cc(OC)c2ccc(=O)oc12 (stereo not drawn) | 10.6% | 7.2% | 10.3% | 16.4µM* | 10µM*
COc1ccc(C(=O)N2CCN(C(=O)c3ccc(-c4ccccc4)cc3)CC2)cc1OC | 0.3% | 13µM* | -26.5% | 1.0% | i
Cc1ccc(NC(=O)CSc2nnc(CNC(=O)c3cccs3)o2)cc1 | 0.0% | 4.4% | 7.4% | 1.8% | i
Cc1ccc(Sc2cnn(-c3ccccc3)c(=O)c2Cl)cc1 | 5.01µM* | 6.1% | -4.7% | 0.6% | i
CCN(CC)CCCNC(=O)CN1C(=O)CSc2ccc(S(=O)(=O)N3CCOCC3)cc21 | 0.3% | -3.8% | 0.8% | -1.8% | i
Cc1cc(NC(=O)Nc2ccccc2Cl)no1 | 6.0% | ? | 29.1% | 0.7% | i
CCn1c(SCC(=O)N/N=C/c2ccc(C)o2)nnc1-c1ccc(C(C)(C)C)cc1 | 6.3% | -18.2% | 10.1% | -1.9% | i
O=C(NCC1([N+](=O)[O-])CN(C(=O)c2ccccc2)CN(C(=O)c2ccccc2)C1)c1ccccc1 | 0.2% | ? | -19.6% | 2.8% | i
CC(=O)N(Cc1ccc(F)cc1)C1=C(NCCc2ccccc2)C(=O)c2ccccc2C1=O | -1.1% | 20.6µM* | 12.6µM* | 23.1µM* | 28.2µM*
CN(C)c1ccc(C=c2c3ccccc3n3c2c2ccccc2[n+]3C)cc1 | 7.6% | 8.2µM* | 6.31µM* | ? | ?
O=C(CCN1C(=O)/C(=C/c2ccccc2)SC1=S)N1CCCCCC1 | ? | 20.6µM* | ? | ? | ?
CCc1ccccc1NC(=O)CCNS(=O)(=O)c1ccc2c(c1)CCCC(=O)N2 | -0.7% | 26.8% | -0.6% | 0.9% | i
Cc1cc(NC(=O)c2cc(-c3ccco3)on2)nn1Cc1ccc(Cl)cc1 | 0.0% | -25.9% | -17.1% | -16.7%[1.84 µM] | i
CCN1CCN(Cc2ccc(NC(=O)c3cc(NC(=O)C(=O)c4c[nH]c5ccccc45)cc(OC)c3)cc2C(F)(F)F)CC1 | -5.3% | -29.5% | 14.1µM*! | -20.2% | 15.8µM*
O=c1[nH]ncc2c3ccccc3n(Cc3cccc(Cl)c3)c12 | 0.4% | -18.9% | -2.7% | -0.2% | nt
O=c1cc(-c2ccc(O)cc2)oc2c1ccc1ccccc12 | 0.3% | ? | 7.6% | -8.2% | i
O=C(NN1C(=O)C2C(c3ccccc3)C=CC(c3ccccc3)C2C1=O)c1cccc(Br)c1 (stereo not drawn) | 11.2µM* | -8.3% | -2.1% | 6.8% | i
COC(=O)C1=C(C(=O)OC)[C@@H]2N(C)c3ccccc3[C@@]23C[C@@H](C(=O)OC)N(C(=O)c2cc(C)oc2C)C3=N1 | -0.7% | 18.4µM* | -15.7% | -29.3% | i
COc1ccccc1CNC(=O)c1cnccn1 | -0.6% | 7.9% | 4.0% | 9.3% | i
